The values that follow come from PubChem BioAssay (EPA / NIEHS).

Results filed as inconclusive are left out. Activity calls are given as the source filed them. Rule for the calls: active = hit-call score of the fitted dose curve at least 0.9, where 1 is the maximum; inconclusive = response in the unintended direction; inactive = score below 0.9.

Read-out in the test: alkyl and aryl transferase (GSTA2), GSTA2 (gene 2939)
The experiment in a line: CLD_GSTA2_6hr: CellzDirect (CLD) Gene Expression Assay for alkyl and aryl transferase (GSTA2) at 6 hours (AID 2283666). How it is done:
CLD_6hr is a cell-based, multiplexed-readout assay that uses hepatocyte, a human liver primary cell, with measurements taken at 6 hours after chemical dosing in a 96-well plate.CLD_GSTA2_6hr is one of 16 assay component(s) measured or calculated from the CLD_6hr assay. It is designed to make measurements of mRNA induction, a form of inducible reporter, as detected with chemiluminescence signals by Quantitative Nuclease Protection Assay (qNPA) technology.Data from the assay component CLD_GSTA2_6hr was analyzed at the endpoint, CLD_GSTA2_6hr, in the positive analysis fitting direction relative to DMSO as the negative control and baseline of activity. Using a type of inducible reporter, gain-of-signal activity can be used to understand changes in the reporter gene as they relate to the gene GSTA2. Furthermore, this assay endpoint can be referred to as a primary readout. To generalize the intended target to other relatable targets, this assay endpoint is annotated to the transferase intended target family, where subfamily is alkyl and aryl transferase.
Human hepatocyte cultures were treated daily for two consecutive days with fresh dosing solutions containing appropriate concentrations of the 320 ToxCast chemicals (chemical identities were blinded to CellzDirect and other ToxCast collaborators), vehicle control (0.2% DMSO), and positive control inducers as summarized in Table 1. Due to the large number of treatment groups and chemicals examined, the ToxCast chemicals were divided into two groups (spanning two independent cultures of hepatocytes from separate donor preparations (Hu778: ToxCast plates 1 and 2; Hu776: ToxCast plates 3 and 4). Each preparation of human hepatocyte cultures was treated with respective vehicle control, medium only control, set of six positive controls/reference chemicals for the five hepatic receptor pathways, and a subset of eight of the ToxCast chemicals (indoxacarb, pyrithiobac-sodium, norflurazon, cyhalofop-butyl, methomyl, thiram, acetochlor, and propiconazole). These replicate data, coupled with internal replicates designed within the blinded ToxCast chemical library, provided additional data to evaluate interindividual differences between hepatocyte preparations and their potential impact on chemical profiles.Cell morphology and integrity were evaluated using phase-contrast microscopy as an indicator of hepatocyte cell health (Tyson & Green, 1987). Cultures for each treatment group (i.e., media, vehicle [0.2% DMSO], positive control inducers [multiple concentrations], and the ToxCast chemicals [multiple concentrations]) were observed and cell morphology was assessed relative to vehicle control cultures at each harvest time point (0, 6, 24, or 48 h). […] Images were evaluated at the conclusion of the study to assess changes in cell integrity and account for the effects of chemical exposure on uncharacteristic changes in concentration-dependent gene expression profiles. The results from these determinations of apparent cytotoxicity were annotated (yes/no) alongside the corresponding qNPA data for reference.At the conclusion of each treatment period, hepatocyte cultures (96-well) were washed with 1 volume of HBSS, lysed by addition of 25 ul ArrayPlate lysis buffer (HTG, Tucson, AZ), and 70 ul/well of Denaturation Oil, denatured by incubation at 95C for 10 min, and frozen at approximately -70C until analysis by nuclease protection assay (qNPA) (Roberts et al., 2007). For qNPA analysis, cell lysates were thawed at 50C for approximately 30 min, qNPA probes were added, and samples were incubated at 95C for 10 min to begin the detection process by denaturing the target RNA, dissociating the duplexes and secondary structure hybridization. At the conclusion of the hybridization period, S1 nuclease reagent was added to each sample to digest all nonprotected nucleotides at 50C for 60-90 min. […]
For the molecule `CNc1cnn(-c2cccc(C(F)(F)F)c2)c(=O)c1Cl`, the outcome was inactive. Then `CCCCOC(=O)c1ccccc1C(=O)O`, with “inactive”. Consider `Cc1nn(-c2cc(NS(C)(=O)=O)c(Cl)cc2Cl)c(=O)n1C(F)F`, for which the result was inactive. Consider `CN(C)[C@@H]1C(=O)C(C(N)=O)=C(O)[C@@]2(O)C(=O)C3=C(O)c4c(O)cccc4[C@@](C)(O)[C@H]3[C@H](O)[C@@H]12`, for which the molecule was classed as inactive.

On to `CC(C)[C@H](C(=O)O[C@H](C#N)c1cccc(Oc2ccccc2)c1)c1ccc(Cl)cc1`, for which the molecule was classed as inactive. Consider `COP(=O)(OC)C(O)C(Cl)(Cl)Cl` (stereo not given), for which the outcome was inactive. Then `CCC(=O)Nc1ccc(Cl)c(Cl)c1`, with “inactive”; and `CNC(=O)Oc1cccc2c1OC(C)(C)O2`, with “inactive”. As to `CCCOc1nn(C(=O)NS(=O)(=O)c2ccccc2C(=O)OC)c(=O)n1C`, the outcome was inactive.

Consider `CCOP(=O)(NC(C)C)Oc1ccc(SC)c(C)c1` (stereo not given), for which the molecule was called inactive. Then `C[N+]1(C)CCCCC1`, with “inactive”; and `CCOC(=O)COc1cc(-c2nn(C)c(OC(F)F)c2Cl)c(F)cc1Cl`, with “inactive”; and `C#CCC1=C(C)C(OC(=O)C2C(C=C(C)C)C2(C)C)CC1=O` (stereo not given), with “inactive”.

For `CCc1cnc(C2=NC(C)(C(C)C)C(=O)N2)c(C(=O)O)c1` (stereo not given), the outcome was inactive. On to `COc1ccc(C(=CC(=O)N2CCOCC2)c2ccc(Cl)cc2)cc1OC`, for which the outcome was inactive. Then `CNC(=O)ON=C(C)SC`, with “inactive”.

Turning to `CSC1=N[C@@](C)(c2ccccc2)C(=O)N1Nc1ccccc1`, the result was inactive. As to `CCCCN(CC)c1c([N+](=O)[O-])cc(C(F)(F)F)cc1[N+](=O)[O-]`, the call was inactive. Regarding `COP(=O)(OC)SCn1c(=O)oc2cc(Cl)cnc21`, the molecule was called inactive. For `CCOP(=S)(OCC)Oc1cc(C)nc(C(C)C)n1`, the outcome was inactive. Then `CC[C@H](C)[C@H]1O[C@]2(C=C[C@@H]1C)C[C@@H]1C[C@@H](C/C=C(\C)[C@@H](O[C@H]3C[C@H](OC)[C@@H](O[C@H]4C[C@H](OC)[C@@H](NC)[C@H](C)O4)[C@H](C)O3)[C@@H](C)/C=C/C=C3\CO[C@@H]4[C@H](O)C(C)=C[C@@H](C(=O)O1)[C@]34O)O2`, with “inactive”; and `CC(C)N(C(=O)SCC(Cl)=C(Cl)Cl)C(C)C`, with “inactive”; and `CCCOCC(=Nc1ccc(Cl)cc1C(F)(F)F)n1ccnc1`, with “inactive”. Regarding `COP(=O)(OC)OC(Br)C(Cl)(Cl)Br` (stereo not given), the molecule was classed as inactive. For `CCOP(=S)(OCC)Oc1ccc2c(C)c(Cl)c(=O)oc2c1`, the outcome was inactive. Then `CC(Oc1cccc(Cl)c1)C(=O)O` (stereo not given), with “inactive”; and `CCOP(=S)(Oc1cnc(C(C)(C)C)nc1)OC(C)C` (stereo not given), with “inactive”; and `CN1COCN(Cc2cnc(Cl)s2)C1=N[N+](=O)[O-]`, with “inactive”. As to `CC(COc1ccc(Oc2ccccc2)cc1)Oc1ccccn1` (stereo not given), the call was inactive. For `CCc1cccc(CC)c1N(COC)C(=O)CCl`, the molecule was called inactive. Then `C=C(C)[C@H]1Cc2c(ccc3c2O[C@@H]2COc4cc(OC)c(OC)cc4[C@@H]2C3=O)O1`, with “inactive”. Consider `O=c1ccc(=O)[nH][nH]1`, for which the molecule was classed as inactive.

Regarding `CC1(C(=O)Nc2ccc(O)c(Cl)c2Cl)CCCCC1`, the outcome was inactive. Then `CCC(=NOC/C=C/Cl)C1=C(O)CC(C2CCOCC2)CC1=O` (stereo not given), with “inactive”. Take `CCOP(=S)(OCC)Oc1ccc([N+](=O)[O-])cc1`: the call was inactive. As for `COc1cc(OC)nc(Sc2cccc(Cl)c2C(=O)O)n1`, the result was inactive. `S=C1NCCN1`: the result was inactive.

As for `CC(C)=CC1C(C(=O)OCN2C(=O)C3=C(CCCC3)C2=O)C1(C)C` (stereo not given), the result was inactive.

Regarding `CC1=NNC(=O)N(/N=C/c2cccnc2)C1`, the molecule was classed as inactive. As for `COc1cccc(C(=O)NN(C(=O)c2cc(C)cc(C)c2)C(C)(C)C)c1C`, the outcome was inactive.
